Test results published in PubChem BioAssay (NCI).
About 79,000 compounds went through this panel and 15% of them were active in at least one assay; those are over-represented in the sample as a whole. Activity calls are given as the source filed them. Rule as the data show it: active = growth inhibition above about 70%; inactive = the rest.

How the values were obtained:
[1] = NCI Yeast Anticancer Drug Screen. Data for the rad52 strain (AID 147);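 also: 0% = growth of vehicle-treated control cultures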; conditions: S. cerevisiae rad52 mutant growth inhibition, active compounds read high
In short: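 Genetically altered yeast (DNA damage repair defect) treated with compound; inhibition calculated relative to vehicle.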

[2] = NCI Yeast Anticancer Drug Screen. Data for the wt1 strain (AID 149);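 also: 0% = growth of vehicle-treated wt1 cultures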; conditions: S. cerevisiae wt1 strain (SPY 50644) growth inhibition, active compounds read high
In short: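 Yeast wt1 strain exposed to compounds; growth inhibition measured relative to vehicle-treated controls.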

[3] = NCI Yeast Anticancer Drug Screen. Data for the rad50EPP+ strain (AID 151);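 also: 0% = growth of vehicle-treated control cultures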; conditions: S. cerevisiae rad50 mutant strain, active compounds read high
In short: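 Strain rad50EPP+; compound exposure; % growth inhibition vs vehicle.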

[4] = NCI Yeast Anticancer Drug Screen. Data for the mgt1 strain (AID 153); conditions: S. cerevisiae mgt1 mutant growth inhibition, active compounds read high
In short: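 Read-out: yeast growth inhibition vs vehicle control. Strain mgt1, drawn from a panel altered in DNA damage repair or cell cycle control.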

[5] = NCI Yeast Anticancer Drug Screen. Data for the rad50 strain (AID 155);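 also: 0% = growth of vehicle-only cultures of the same strain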; conditions: S. cerevisiae rad50 strain growth inhibition, active compounds read high
In short: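 Yeast carrying a defined DNA repair defect were exposed to test compounds, and growth was compared with vehicle-treated controls to give percent inhibition.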

[6] = NCI Yeast Anticancer Drug Screen. Data for the mec2-1 strain (AID 157); conditions: S. cerevisiae mec2-1 strain, active compounds read high
In short: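 Cells of the genetically defined mec2-1 yeast strain are incubated with test compound. Inhibition of growth is calculated against vehicle-treated controls.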

[7] = NCI Yeast Anticancer Drug Screen. Data for the rad14 strain (AID 159);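 also: 0% = growth of vehicle-treated control cultures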; conditions: S. cerevisiae rad14 strain growth inhibition, active compounds read high
In short: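 Yeast cells carrying a defined DNA-repair defect were exposed to compounds, and growth inhibition was calculated relative to vehicle-treated control cultures.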

[8] = NCI Yeast Anticancer Drug Screen. Data for the sgs1 mgt1 strain (AID 161);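 also: 0% = growth of cultures given vehicle only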; conditions: S. cerevisiae sgs1 mgt1 strain, active compounds read high
In short: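 Mutant yeast exposed to compound; growth scored against vehicle-only wells.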

[9] = NCI Yeast Anticancer Drug Screen. Data for the CLN2oe strain (AID 163);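 also: 0% = growth of vehicle-only control cultures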; conditions: S. cerevisiae CLN2oe strain, active compounds read high
In short: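 Strain altered in cell-cycle control, incubated with compound; growth compared to solvent-treated controls.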

[10] = NCI Yeast Anticancer Drug Screen. Data for the cln2 rad14 strain (AID 165);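 also: 0% = growth equal to vehicle treated cultures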; conditions: S. cerevisiae cln2 rad14 strain, active compounds read high
In short: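 The screen exposed genetically defined yeast (cln2 rad14) to test compounds and scored growth inhibition relative to vehicle-treated controls.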

[11] = NCI Yeast Anticancer Drug Screen. Data for the bub3 strain (AID 167); conditions: S. cerevisiae bub3 mutant strain, active compounds read high
In short: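 Compounds were applied to a genetically altered yeast strain carrying a cell-cycle control defect. Growth inhibition was scored against vehicle-treated controls.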

[12] = NCI Yeast Anticancer Drug Screen. Data for the wt2 strain (AID 169);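 also: 0% = growth of vehicle-treated yeast cultures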; conditions: S. cerevisiae wt2 strain growth inhibition, active compounds read high
In short: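 Steps: yeast strain treated with compound; growth recorded; inhibition calculated relative to cultures given vehicle alone.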

[13] = NCI Yeast Anticancer Drug Screen. Data for the mlh1 strain (AID 171);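 also: 0% = growth of vehicle-treated control cultures of the same strain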; conditions: S. cerevisiae mlh1 strain growth inhibition, active compounds read high
In short: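 Yeast screen: mutant strain plus compound, growth scored against vehicle control wells.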

[14] = NCI Yeast Anticancer Drug Screen. Data for the sgs1 strain (AID 173);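 also: 0% = growth of vehicle-only control cultures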; conditions: S. cerevisiae sgs1 mutant, active compounds read high
In short: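 Inhibition of yeast growth served as the measure. The mutant strain was treated with each compound, and growth was normalised to cultures receiving vehicle alone.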

[15] = NCI Yeast Anticancer Drug Screen. Data for the mlh1 rad18 strain (AID 175); conditions: S. cerevisiae mlh1 rad18 strain growth inhibition, active compounds read high
In short: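 Compound-treated yeast growth, normalised to vehicle controls. Strain bears defined DNA repair mutations.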

[16] = NCI Yeast Anticancer Drug Screen. Data for the rad18 strain (AID 177); conditions: S. cerevisiae rad18 mutant growth inhibition, active compounds read high
In short: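 Inhibition values reflect reduced yeast growth compared with vehicle-treated controls, using a strain engineered with a DNA damage repair defect.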

[17] = at 5.0 µM (retest, dose inferred, filed as 0.5)
[18] = at 50.0 µM (retest, dose inferred, filed as 5.0)

Measured: growth inhibition

Cc1c(C(Cc2ccccc2N(C)C(=O)/C=C\C(=O)O)c2c[nH]c3ccccc23)c2ccccc2n1C (stereo not drawn)
active: [5]; at 50.0 µM 87.8% | [6]; at 50.0 µM 86.8% | [8]; at 50.0 µM 86.9% | [10]; at 50.0 µM 88.1% | [11]; at 50.0 µM 85.5% | [15]; at 50.0 µM 78%
inactive: [1]; at 1.2 µM -5% | [1]; at 3.7 µM 0% | [1]; at 11.0 µM 0% | [1]; at 33.0 µM 7% | [1]; at 100.0 µM 36% | [2]; at 1.2 µM -3% | [2]; at 3.7 µM -6% | [2]; at 11.0 µM -7% | [2]; at 33.0 µM 0% | [2]; at 100.0 µM 40% | [3]; at 1.2 µM -6% | [3]; at 3.7 µM -4% | [3]; at 11.0 µM -6% | [3]; at 33.0 µM -6% | [3]; at 100.0 µM 4% | [4]; at 1.2 µM -3% | [4]; at 3.7 µM -3% | [4]; at 11.0 µM -2% | [4]; at 33.0 µM 5% | [4]; at 100.0 µM 65% | [5]; at 1.2 µM 1% | [5]; at 3.7 µM -2% | [5]; [17] -12% | [5]; at 11.0 µM -9% | [5]; at 33.0 µM 8% | [5]; [18] -12% | [5]; at 100.0 µM 37% | [6]; at 1.2 µM -2% | [6]; at 3.7 µM -4% | [6]; [17] 8% | [6]; at 11.0 µM -5% | [6]; at 33.0 µM 2% | [6]; [18] 8% | [6]; at 100.0 µM 51% | [7]; at 1.2 µM -3% | [7]; at 3.7 µM -11% | [7]; at 11.0 µM -14% | [7]; at 33.0 µM -13% | [7]; at 100.0 µM 33% | [8]; [17] -16% | [8]; [18] -16% | [9]; at 1.2 µM -11% | [9]; at 3.7 µM -2% | [9]; at 11.0 µM -9% | [9]; at 33.0 µM -4% | [9]; at 100.0 µM 42% | [10]; [17] 38% | [10]; [18] 38% | [11]; at 1.2 µM -9% | [11]; at 3.7 µM -6% | [11]; [17] -6% | [11]; at 11.0 µM 4% | [11]; at 33.0 µM 6% | [11]; [18] -6% | [11]; at 100.0 µM 30% | [12]; at 1.2 µM -3% | [12]; at 3.7 µM -4% | [12]; at 11.0 µM -5% | [12]; at 33.0 µM 3% | [12]; at 100.0 µM 49% | [13]; at 1.2 µM -7% | [13]; at 3.7 µM -6% | [13]; at 11.0 µM -7% | [13]; at 33.0 µM 4% | [13]; at 100.0 µM 62% | [14]; at 1.2 µM -5% | [14]; at 3.7 µM -4% | [14]; at 11.0 µM -3% | [14]; at 33.0 µM 7% | [14]; at 100.0 µM 46% | [15]; [17] -9% | [15]; [18] -9% | [16]; at 1.2 µM -14% | [16]; at 3.7 µM -14% | [16]; at 11.0 µM -8% | [16]; at 33.0 µM 0% | [16]; at 100.0 µM 42%

C/C(=N\O)C1CC2C=C(C#N)C1N(Cc1ccccc1)C2 (stereo not drawn)
inactive: [1]; at 1.2 µM -5% | [1]; at 3.7 µM -3% | [1]; at 11.0 µM -1% | [1]; at 33.0 µM 1% | [1]; at 100.0 µM 8% | [2]; at 1.2 µM 0% | [2]; at 3.7 µM 4% | [2]; at 11.0 µM 1% | [2]; at 33.0 µM -1% | [2]; at 100.0 µM -1% | [3]; at 1.2 µM 2% | [3]; at 3.7 µM 2% | [3]; at 11.0 µM 5% | [3]; at 33.0 µM 9% | [3]; at 100.0 µM 19% | [4]; at 1.2 µM -5% | [4]; at 3.7 µM -4% | [4]; at 11.0 µM -5% | [4]; at 33.0 µM -3% | [4]; at 100.0 µM -1% | [5]; at 1.2 µM -3% | [5]; at 3.7 µM -3% | [5]; [17] -6% | [5]; at 11.0 µM 0% | [5]; at 33.0 µM 0% | [5]; [18] -1% | [5]; at 50.0 µM 8.05% | [5]; at 100.0 µM 5% | [6]; at 1.2 µM 0% | [6]; at 3.7 µM 3% | [6]; [17] -16% | [6]; at 11.0 µM 4% | [6]; at 33.0 µM 4% | [6]; [18] -13% | [6]; at 50.0 µM 7.3% | [6]; at 100.0 µM 0% | [7]; at 1.2 µM -3% | [7]; at 3.7 µM -1% | [7]; at 11.0 µM 2% | [7]; at 33.0 µM 1% | [7]; at 100.0 µM 7% | [8]; [17] -10% | [8]; [18] 24% | [8]; at 50.0 µM 3.75% | [9]; at 1.2 µM -5% | [9]; at 3.7 µM -14% | [9]; at 11.0 µM -7% | [9]; at 33.0 µM -2% | [9]; at 100.0 µM -2% | [10]; [17] -1% | [10]; [18] 8% | [10]; at 50.0 µM 11.3% | [11]; at 1.2 µM -4% | [11]; at 3.7 µM -5% | [11]; [17] -3% | [11]; at 11.0 µM -3% | [11]; at 33.0 µM -2% | [11]; [18] 13% | [11]; at 50.0 µM 10.7% | [11]; at 100.0 µM -5%
